Inconclusive results are not listed. The source made the active and inactive calls. Unless noted, calls come from the whole dose curve; as a rule, active = well fitted curve in the direction sought with a large enough effect in the repeat runs; inconclusive = weak or mixed curves; inactive = no such curve, though single readings can be large; an effect the other way counts as inactive or inconclusive.
Assays:
[1] = qHTS RealTime-Glo MT Cell Viability Assay in HEK293 cells - 8 hour (AID 1224887); note: top concentration of the series differs between compounds; nearly all actives have a fitted effect of over 50% in size
Method in brief: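 600 cells/well were plated with the nonlytic NanoLuc/prosubstrate reagent, pre-incubated 5 h, then given 23 nL of compound in DMSO. Incubation at 37 C for 40 h, with luminescence from viable-cell-reduced substrate read repeatedly from 0 h.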

[2] = A CellTox Green Cytotoxicity Assay to monitor cytotoxicity in HEK293 cells - 16 hour (AID 1224888); note: nearly all actives have a fitted effect of over 35% in size
Method in brief: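 HEK293 cells, 600/well, were preincubated 5 hours and then exposed to compounds at 37 C for up to 40 hours. A cell-impermeant cyanine dye staining dead-cell DNA was read by fluorescence at 0, 8, 16, 24, 32 and 40 h time points.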

[3] = qHTS RealTime-Glo MT Cell Viability Assay in HepG2 cells - 0 hour (AID 1224889); note: nearly all actives have a fitted effect of over 50% in size
Method in brief: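 Real-time, nonlytic viability: 600 HepG2 cells/well mixed with NanoLuc enzyme plus prosubstrate; 5 h settle, compound (DMSO) added by pintool; luminescence monitored over 40 h at 37 C.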

[4] = A CellTox Green Cytotoxicity Assay to monitor cytotoxicity in HepG2 cells - 8 hour (AID 1224890); note: nearly all actives have a fitted effect of over 45% in size
Method in brief: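 HepG2 cells, 600/well, preincubated 5 h with CellTox Green dye, then exposed to Tox21 compounds in DMSO at 37 C for up to 40 h. Dead-cell DNA fluorescence read at the indicated time point.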

[5] = qHTS assay to identify small molecule antagonists of the estrogen receptor alpha (ER-alpha) signaling pathway using the BG1 cell line in the presence of 0.1 nM 17-beta-estradiol - cell viability counter screen (AID 1259241); note: nearly all actives have a fitted effect of over 40% in size
Method in brief: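 VM7Luc4E2 cells (endogenous ER-alpha, 4×ERE-luciferase), hormone-starved 5 days in charcoal-stripped FBS, were treated with compounds plus 0.1 nM 17beta-estradiol for 22 hr at 37C; viability read in same wells as CellTiter-Fluor live-cell protease fluorescence.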

[6] = qHTS assay to identify small molecule antagonists of the androgen receptor (AR) signaling pathway using the MDA cell line in the presence of 0.5 nM R1881 - cell viability counter screen (AID 1259242); note: nearly all actives have a fitted effect of over 45% in size
Method in brief: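 MDA-kb2 cells (MMTV-luciferase, AR/GR responsive) were treated with compounds plus 0.5 nM R1881 (final) for 16 hr at 37C, 0% CO2. Viability was then read in the same wells as live-cell protease fluorescence (CellTiter-Fluor, 30 min).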

[7] = target: Estrogen receptor (Homo sapiens) (UniProt P03372); test: qHTS assay to identify small molecule antagonists of the estrogen receptor alpha (ER-alpha) signaling pathway using the BG1 cell line in the presence of 0.1 nM 17-beta-estradiol (AID 1259244); note: nearly all actives have a fitted effect of over 50% in size
Chain of Estrogen receptor (Homo sapiens) (P03372 whole entry, looked up): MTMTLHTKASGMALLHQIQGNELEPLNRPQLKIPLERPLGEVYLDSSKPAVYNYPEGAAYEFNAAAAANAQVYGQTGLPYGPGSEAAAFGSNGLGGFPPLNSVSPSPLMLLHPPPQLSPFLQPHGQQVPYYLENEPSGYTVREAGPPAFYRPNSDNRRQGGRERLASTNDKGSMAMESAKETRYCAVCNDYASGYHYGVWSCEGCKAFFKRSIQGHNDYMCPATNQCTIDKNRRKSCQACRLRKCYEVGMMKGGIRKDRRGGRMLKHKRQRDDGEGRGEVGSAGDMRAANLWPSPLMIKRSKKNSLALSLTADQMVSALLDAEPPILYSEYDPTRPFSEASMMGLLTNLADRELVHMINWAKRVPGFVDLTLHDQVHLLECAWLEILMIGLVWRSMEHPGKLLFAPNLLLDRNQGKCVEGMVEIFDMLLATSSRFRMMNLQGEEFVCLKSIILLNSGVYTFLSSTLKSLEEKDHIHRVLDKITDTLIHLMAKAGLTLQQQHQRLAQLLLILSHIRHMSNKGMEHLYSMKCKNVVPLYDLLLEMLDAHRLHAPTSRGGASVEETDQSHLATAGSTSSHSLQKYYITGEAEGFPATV
Method in brief: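 VM7Luc4E2 cells (endogenous full-length ER-alpha, 4×ERE-luciferase), kept 5 days in phenol red-free, charcoal-stripped FBS medium; 4,000 cells/well. Compounds added with 0.1 nM (final) 17beta-estradiol, 22 hr at 37C; luminescence read with ONE-Glo after 30 min.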

[8] = qHTS assay to identify small molecule HDAC inhibitors (AID 1259364); note: top concentration of the series differs between compounds; nearly all actives have a fitted effect of over 45% in size
Method in brief: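 Wild-type HCT-116 cells, plated overnight at 37 C, exposed to compounds 2 hr at 37 C; luminogenic HDAC-Glo substrate then added 30 min at room temperature. Luminescence reports relative endogenous class I/II HDAC activity.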

[9] = qHTS assay to identify small molecule phospholipidosis (PLD) inducers (AID 1259344; active = well fitted curve in the direction sought with a large enough effect; an effect the other way counts as inactive or inconclusive)
Method in brief: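 Phospholipidosis is scored by imaging LipidTOX-stained pits in HepG2 cells exposed to compound for 24 h at 37 C; pit counts and integrated intensities per well and per cell serve as outputs.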
% is set by controls: 0 for no effect and ±100 for the full control effect.

CCCOCCOCCOCCO
inactive: Potency [1] | Potency [2] | Potency [3] | Potency [4] | Potency [5] | Potency [6] | Potency [7] | Potency [8]

CC1=NN(c2ccc(S(=O)(=O)O)cc2)C(=O)C1N=Nc1ccccc1 (configuration not stated)
inactive: Potency [2] | Potency [3] | Potency [5] | Potency [7] | Potency [8]

CCN(Cc1cccc(S(=O)(=O)O)c1)c1ccccc1
inactive: Potency [1] | Potency [2] | Potency [3] | Potency [4] | Potency [5] | Potency [6] | Potency [7] | Potency [8]

CC(C)COC(=O)CCCCC(=O)OCC(C)C
inactive: Potency [1] | Potency [2] | Potency [3] | Potency [4] | Potency [5] | Potency [6] | Potency [8]

COCC(=O)Nc1c(I)c(C(=O)NCC(O)CO)c(I)c(C(=O)N(C)CC(O)CO)c1I (configuration not stated)
inactive: Potency [2] | Potency [3] | Potency [4] | Potency [5] | Potency [6] | Potency [7] | outcome [9] | Potency [8]

COC(/C=C(\C)CCC=C(C)C)OC
inactive: Potency [1] | Potency [3] | Potency [4] | Potency [5] | Potency [6] | Potency [7] | Potency [8]

C=C(C)C(=O)OC
inactive: Potency [1] | Potency [2] | Potency [3] | Potency [4] | Potency [5] | Potency [6] | Potency [8]

CCC(O)C(C)(C)C (configuration not stated)
inactive: Potency [3] | Potency [4] | Potency [5] | Potency [6] | Potency [7] | Potency [8]

Cc1ccc(S(=O)(=O)NC(=O)NC2CCCCCCC2)cc1
inactive: Potency [1] | Potency [2] | Potency [3] | Potency [4] | Potency [5] | Potency [6] | outcome [9] | Potency [8]

CNCc1ccccc1
inactive: Potency [1] | Potency [2] | Potency [3] | Potency [4] | Potency [5] | Potency [6] | outcome [9] | Potency [8]

CC(=O)OC(C)c1ccccc1 (configuration not stated)
inactive: Potency [1] | Potency [2] | Potency [3] | Potency [4] | Potency [5] | Potency [6] | Potency [7] | Potency [8]

COc1cc2c3cc1Oc1cc(ccc1O)C[C@@H]1c4c(cc(OC)c(O)c4Oc4ccc(cc4)C[C@@H]3N(C)CC2)CC[N+]1(C)C
inactive: Potency [1] | Potency [2] | Potency [3] | Potency [4] | Potency [5] | Potency [6] | outcome [9] | Potency [8]

CCOC(=O)C(C)(C)C
inactive: Potency [1] | Potency [2] | Potency [3] | Potency [4] | Potency [5] | Potency [6] | Potency [7] | Potency [8]

Oc1ccccc1Cc1ccccc1O
inactive: Potency [2] | Potency [3] | Potency [5] | Potency [6] | Potency [7] | Potency [8]

CC(C)COC(=O)/C=C/c1ccccc1
inactive: Potency [1] | Potency [2] | Potency [3] | Potency [4] | Potency [5] | Potency [6] | Potency [7] | Potency [8]

CCOc1ccc(NC(=O)OC(C)C)cc1OCC
inactive: Potency [1] | Potency [2] | Potency [3] | Potency [4] | Potency [5] | Potency [6] | Potency [8]

CCCCOC(=O)C(=O)OCCCC
inactive: Potency [1] | Potency [2] | Potency [3] | Potency [4] | Potency [5] | Potency [6] | Potency [8]

CC(C)COC(=O)CC(C(=O)OCC(C)C)S(=O)(=O)O (configuration not stated)
inactive: Potency [1] | Potency [2] | Potency [3] | Potency [4] | Potency [5] | Potency [6] | Potency [7] | Potency [8]

CCCC(C)CC (configuration not stated)
inactive: Potency [2] | Potency [3] | Potency [4] | Potency [5] | Potency [6] | Potency [8]

CCOC(=O)CCc1ccccc1
inactive: Potency [2] | Potency [3] | Potency [4] | Potency [5] | Potency [6] | Potency [8]

CC(C)C(=O)c1ccccc1
inactive: Potency [1] | Potency [2] | Potency [3] | Potency [4] | Potency [5] | Potency [6] | Potency [7] | Potency [8]

CN(C1CCCCC1)S(=O)(=O)c1ccccc1N
inactive: Potency [1] | Potency [2] | Potency [3] | Potency [4] | Potency [5] | Potency [6] | Potency [8]

CCCCCCCCC(=O)OCC
inactive: Potency [1] | Potency [2] | Potency [3] | Potency [4] | Potency [5] | Potency [6] | Potency [7] | Potency [8]

BrC/C=C/CBr
inactive: activity change, negative = cytotoxicity [1] -6.32% [at 15.8 µM] | activity change [2] 4.41% [at 15.8 µM, active compounds read high] | activity change, negative = cytotoxicity [3] 4.43% [at 15.8 µM] | cytotoxicity increase [4] -2.29% [at 15.8 µM] | activity change, negative = cytotoxicity [5] 5.53% [at 19 µM] | viability change, negative = cytotoxic [6] 0.0069% [at 19 µM] | activity change, negative = inhibition [8] -0.207% [at 19 µM]

CC(=O)OC(C(=O)c1ccccc1)c1ccccc1 (configuration not stated)
inactive: Potency [2] | Potency [3] | Potency [4] | Potency [5] | Potency [6] | Potency [7] | Potency [8]

CC(C)c1ccccc1O
inactive: Potency [1] | Potency [2] | Potency [3] | Potency [4] | Potency [5] | Potency [6] | Potency [8]

CC(=O)/C=C/c1ccco1
inactive: Potency [1] | Potency [2] | Potency [3] | Potency [4] | Potency [5] | Potency [6] | Potency [7] | Potency [8]

CCN(CC)C(=O)C1CN2CCc3cc(OC)c(OC)cc3C2CC1OC(C)=O (configuration not stated)
inactive: Potency [1] | Potency [2] | Potency [3] | Potency [4] | Potency [5] | Potency [6] | Potency [7] | Potency [8]

CC(CC(=O)O)CC(C)(C)C (configuration not stated)
inactive: Potency [1] | Potency [2] | Potency [3] | Potency [4] | Potency [5] | Potency [6] | Potency [7] | Potency [8]

From PubChem BioAssay (Tox21)
